C diff HTS: C. difficile growth inhibitors, primary screen, HTS; Clostridium difficile clinical isolate growth, OD600, 24 h; stronger effect = lower value; growth activity, negative = inhibition, % at 16 µg/mL (by protocol); hit rate 0.25% among 86,000; AID 1259249, 2017;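 active = mean growth activity at or below -80% and every replicate also at or below -80%; inconclusive = mean at or below -80% but some replicate above -80%; inactive = mean growth activity above -80%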;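 note: 0% = DMSO wells and -100% = levofloxacin 16 µg/mL wells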
T cruzi growth-1: T. cruzi intracellular proliferation inhibitors, primary screen, cell-based, beta-gal Tulahuen parasites, NIH3T3 host, luminescence | hit rate 5.9% among 77,000 | inhibition, % at 8.34 µM | T. cruzi beta-gal in NIH3T3, GalScreen luminescence, 90 h | AID 624255, 2012;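 active = mean inhibition above about 93%, with at least 55% of replicates each passing it, limit read from the data, passing the limit was not always enough; inconclusive = only one of those two conditions holds; inactive = neither condition holds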
Pf Dd2 growth: P. falciparum Dd2 growth inhibitors, primary screen, SYBR Green fluorescence, single dose replicates. 72 h; stronger effect = lower value. activity change, % at 10 µM. hit rate 2.3% among 94,000. AID 1159554, 2015; in the data active = activity change below about -80%; inconclusive = no clear call, values can overlap the other calls
T cruzi growth-2: T. cruzi intracellular proliferation inhibitors, confirmation, cell-based, NIH3T3 host, beta-gal parasite, luminescence, cherry-pick; T. cruzi beta-gal in NIH3T3, GalScreen luminescence, 90 h; hit rate 72% among 5,600; shares compounds with T cruzi growth-1; inhibition, % at 8.35 µM;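 active = mean replicate inhibition above about 95% and at least 55% of replicates individually reaching it, limit read from the data; inconclusive = only one of the two criteria is met; inactive = neither criterion is met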
T cruzi growth-3: inhibitors of intracellular T. cruzi replication, confirmation, NIH3T3 host cells, beta-gal parasites, cherry-pick, set 2. AID 651740, 2012. inhibition, % at 2.09 µM. hit rate 21% among 5,600. shares compounds with T cruzi growth-1. T. cruzi beta-gal in NIH3T3, GalScreen luminescence, 90 h;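 active = mean inhibition above about 95%, with at least 55% of replicates also reaching it, limit read from the data; inconclusive = meets just one of the two conditions; inactive = meets neither condition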;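 note: plate controls were neutral control median for no effect and positive control median for full effect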
NIH3T3 tox: cytotoxicity in mouse NIH/3T3 fibroblasts, confirmation, cytotoxicity control for T. cruzi proliferation inhibitor project, cell-based, cherry-pick, single point; shares compounds with T cruzi growth-1; NIH/3T3 viability, CellTiter-Glo ATP luminescence, 90 h; cytotoxicity (signal decrease), % at 8.35 µM; hit rate 14% among 5,600; AID 651742, 2012;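 active = mean signal decrease across replicates above about 35% based on untreated-well scatter, with enough replicates individually passing, limit read from the data; inconclusive = no rule stated though some were filed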;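 note: 0% = median of neutral control wells and 100% = median of positive control wells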
3T3 cytotox 2: NIH/3T3 fibroblast cytotoxicity, confirmation, cytotoxicity control, cell-based, cherry-pick, single point, set 2 | shares compounds with T cruzi growth-1 | NIH/3T3 viability, CellTiter-Glo ATP luminescence, 90 h | inhibition, % at 24.9 µM | hit rate 56% among 5,600;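 active = mean loss of cell viability signal at or above a set limit, and enough replicates individually reaching it; inconclusive = meets only the mean limit or only the replicate share; inactive = meets neither condition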;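 note: 0% = median of neutral control wells and 100% = median of positive control wells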
An asterisk follows results filed as active; ? = inconclusive; . = no result given; ! = repeats disagree. This is a sample that favours compounds with a hit; in the whole collection about 6.8% have one here.

SMILES	C diff HTS	T cruzi growth-1	Pf Dd2 growth	T cruzi growth-2	T cruzi growth-3	NIH3T3 tox	3T3 cytotox 2
C/C=C/c1ccc([C@H]2[C@@H](CO)N(C(C)=O)[C@@H]2CNC(=O)c2ccccc2)cc1	0	104*	5	97*	-87	-24	-31
N#Cc1cccc(-c2ccc(C3[C@@H]4CN(C(=O)C5CCCCC5)C[C@H]3N4)cc2)c1 (stereo not given in full)	-14	.	-68	.	.	.	.
Cc1noc(C)c1S(=O)(=O)N(C)C[C@H]1Oc2ccc(NC(=O)C3CCCCC3)cc2CC(=O)N([C@@H](C)CO)C[C@@H]1C	-4	14	-28	.	.	.	.
COc1ccc(S(=O)(=O)N(C)C[C@H]2Oc3ncc(/C=C/c4ccccc4)cc3C(=O)N([C@H](C)CO)C[C@H]2C)cc1	-5	.	-19	.	.	.	.
COc1ccc2c3c([nH]c2c1)[C@@H](CO)N(C(=O)c1ccccn1)CC31CCN(C(=O)C2CCCC2)CC1	-2	.	-32	.	.	.	.
COCC#Cc1ccc2c(c1)O[C@H](CN(C)Cc1cccnc1)[C@H](C)CN([C@H](C)CO)S2(=O)=O	-4	9	9	.	.	.	.
Cc1ccc(S(=O)(=O)N(C)C[C@H]2OCCCC[C@@H](C)Oc3ccc(NS(=O)(=O)c4cccs4)cc3C(=O)N([C@@H](C)CO)C[C@@H]2C)cc1	.	?	-14	107*	53	-3	15
COc1cccc(CNC(=O)[C@H]2[C@H](CO)[C@H]3Cn4c(cccc4=O)[C@@H]2N3C(=O)C2CCCCC2)c1	3	157*	.	77	12	-25	-16
COc1ccc(C#Cc2cnc3c(c2)C(=O)N([C@@H](C)CO)C[C@@H](C)[C@@H](CN(C)C(=O)c2ccccc2F)O3)cc1	3	72	-65	.	.	.	.
COc1ccc(NC(=O)Nc2ccc3c(c2)C(=O)N([C@@H](C)CO)C[C@@H](C)[C@@H](CN(C)C(=O)Nc2ccc(C(F)(F)F)cc2)OCCCC[C@@H](C)O3)cc1	-7	?	-56	101*	107*	8	3
O=C([C@H]1N[C@H]2c3ccc(-c4ccc(F)cc4)c(=O)n3C[C@H]2[C@@H]1CO)N1CCOCC1	-3	-46	10	.	.	.	.
C[C@@H]1CN([C@H](C)CO)C(=O)c2cc(NC(=O)Nc3ccc4c(c3)OCO4)ccc2O[C@@H](C)CCCCO[C@H]1CN(C)S(=O)(=O)c1cn(C)cn1	-2	40	26	.	.	.	.
O=C(C[C@@H]1C[C@@H]2c3cc(NC(=O)Nc4ccc(C(F)(F)F)cc4)ccc3O[C@@H]2[C@H](CO)O1)NCc1ccc2c(c1)OCO2	2	45	0	.	.	.	.
Cc1ccc(S(=O)(=O)Nc2ccc3c(c2)C(=O)N([C@@H](C)CO)C[C@H](C)[C@@H](CN(C)Cc2ccc4c(c2)OCO4)OCCCC[C@H](C)O3)cc1	1	105*	-53	102*	55	25	80*
CO[C@@H]1CN(C)C(=O)c2ccc(NC(=O)c3nc4ccccc4s3)cc2OC[C@H](C)N(Cc2cncnc2)C[C@H]1C	.	.	-44	.	.	.	.
O=C(C[C@H]1C[C@@H]2c3cc(NC(=O)C4CCOCC4)ccc3O[C@@H]2[C@@H](CO)O1)NCc1ccncc1	-7	-1	6	.	.	.	.
C[C@H]1CN([C@@H](C)CO)C(=O)c2cc(/C=C/c3ccccc3)cnc2O[C@@H]1CN(C)S(=O)(=O)c1ccccc1	-6	127*	-62	106*	67	5	?
COc1ccc(NC(=O)N2CCCCN3[C@H](C2)[C@H](c2ccc(C4=CCCCC4)cc2)[C@@H]3CO)cc1	26	110*	4	114*	42	7	94*
O=C(C[C@H]1C=C[C@@H](NC(=O)C2CC2)[C@@H](CO)O1)Nc1nccs1	.	121*	-18	78	11	-15	-1
C[C@@H]1CN([C@H](C)CO)C(=O)c2ccccc2-c2ccccc2CO[C@@H]1CN(C)C(=O)Cc1ccccc1	-4	102*	0	21	-53	-2	11
C[C@@H]1CN([C@H](C)CO)S(=O)(=O)c2ccc(C3=CCCC3)cc2O[C@H]1CN(C)S(=O)(=O)c1ccc(F)cc1	6	116*	-41	107*	83	17	25*
COc1ccc(NC(=O)N(C)C[C@H]2OCCCC[C@H](C)Oc3ccc(NC(=O)Nc4ccc(C(F)(F)F)cc4)cc3C(=O)N([C@H](C)CO)C[C@@H]2C)cc1	-1	?	-4	.	.	.	.
CCCNC(=O)C[C@@H]1CC[C@@H]2[C@@H](COc3ccc(NC(=O)c4cccs4)cc3C(=O)N2C)O1	-4	-23	15	.	.	.	.
C=CCN1C(=O)[C@@]2(O[C@@H](CCO)[C@H]([Si](C)(C)c3ccc(OC)cc3)[C@H]2C)c2ccccc21	-6	.	.	.	.	.	.
C[C@H]1CN([C@@H](C)CO)C(=O)c2c(c3ccccc3n2C)-c2ccccc2CO[C@@H]1CN(C)S(=O)(=O)c1ccc([N+](=O)[O-])cc1	0	.	-68	.	.	.	.
SMILES	C diff HTS	T cruzi growth-1	Pf Dd2 growth	T cruzi growth-2	T cruzi growth-3	NIH3T3 tox	3T3 cytotox 2
COc1cccc(NC(=O)N(C)C[C@H]2Oc3cc(C#Cc4ccc(F)cc4)ccc3S(=O)(=O)N([C@H](C)CO)C[C@H]2C)c1	6	81	-71	.	.	.	.
COc1ccc(S(=O)(=O)Nc2ccc3c(c2)CC(=O)N([C@@H](C)CO)C[C@H](C)[C@H](CN(C)S(=O)(=O)c2ccc(Cl)cc2)O3)cc1	10	21	-33	.	.	.	.
CO[C@H]1CN(C)C(=O)c2cc(NC(=O)C3CC3)ccc2OC[C@H](C)N(Cc2ccc(F)cc2)C[C@@H]1C	.	33	.	.	.	.	.
C[C@@H]1CN([C@H](C)CO)C(=O)c2cccc(NC(=O)c3ccc(-c4nccs4)cc3)c2O[C@H]1CN(C)Cc1ccc(C(=O)O)cc1	1	9	-24	.	.	.	.
CN1c2ccc(-c3ccccc3F)cc2[C@H]2[C@H](CCN2C(=O)NC2CCCCC2)[C@H]1CO	9	.	-13	.	.	.	.
N#Cc1ccc(-c2ccc([C@@H]3[C@@H]4CN(Cc5cocn5)C[C@H]3N4)cc2)cc1	11	.	?	.	.	.	.
C[C@@H]1CN([C@H](C)CO)C(=O)c2cc(NS(=O)(=O)c3ccc(F)cc3)ccc2O[C@@H](C)CCCCO[C@H]1CN(C)Cc1ccc2c(c1)OCO2	.	112*	-48	106*	85	29	104*
COc1ccccc1CNC(=O)C[C@@H]1CC[C@@H]2[C@H](COC[C@H](O)CN2Cc2cccc(-c3ccncc3)c2)O1	-16	117*	.	83	73	-12	55*
C[C@@H]1CN([C@@H](C)CO)C(=O)c2cccc(N(C)C)c2O[C@@H]1CN(C)Cc1ccc(C(=O)Nc2ccccc2N)cc1	2	113*	-82*	104*	42	31	73*

Compound activity: PubChem BioAssay, Broad Institute
